{"source": "PubChem BioAssay AID1159554", "about": "(Broad Institute, 2015)", "note": "Screen size: about 94,000 compounds; about 2,100 (2.2%) were called active. No stated cut-off is given here; in the data, active means activity change below about -80%; inconclusive means no clear call, values can overlap the other calls; inactive means above that. What follows is part of a selection rich in actives, with near analogues and random picks from the rest.", "data": [{"test": "Dd2 malaria parasite growth inhibition – SYBR Green fluorescence, single dose replicates, primary screen (AID 1159554)", "conditions": "P. falciparum Dd2 growth, 72 h, at 10 µM, stronger effect = lower value", "values": [{"smiles": "CO[C@H]1CN(C)C(=O)c2ccc(NC(=O)C3CC3)cc2OC[C@H](C)N(C(=O)CN2CCOCC2)C[C@@H]1C", "activity change": "26.1% (inactive)"}, {"smiles": "C[C@H](CO)N1C[C@H](C)[C@@H](CN(C)C(=O)Nc2ccccc2)Oc2c(NC(=O)CCCCCC(=O)Nc3ccccc3N)cccc2C1=O", "activity change": "-26.6% (inactive)"}, {"smiles": "O=C(NC[C@H]1CC[C@@H]2[C@@H](CN2S(=O)(=O)c2ccccc2F)O1)C1CCCCC1", "activity change": "81.8% (inactive)"}, {"smiles": "C/C=C/c1ccc2c(c1)[C@H]1[C@H](CCN1S(=O)(=O)c1cn(C)cn1)[C@H](CO)N2", "activity change": "-1.2% (inactive)"}, {"smiles": "COc1ccc2c3c(n(C)c2c1)[C@@H](CO)NCC31CN(S(=O)(=O)c2cccc(C)c2)C1", "activity change": "-18.8% (inactive)"}, {"smiles": "C[C@H](CO)N1C[C@H](C)[C@@H](CN(C)C(=O)Cc2ccccn2)Oc2cc(-c3cccc(C(=O)N(C)C)c3)ccc2S1(=O)=O", "activity change": "-3.07% (inactive)"}, {"smiles": "COc1ccc(NC(=O)Nc2ccc3c(c2)C(=O)N([C@H](C)CO)C[C@H](C)[C@@H](CN(C)C(=O)Nc2ccc(OC)cc2)OCCCC[C@H](C)O3)cc1", "activity change": "-22.2% (inactive)"}, {"smiles": "C[C@@H]1CN([C@@H](C)CO)C(=O)c2cccc(NS(=O)(=O)c3cccs3)c2O[C@@H]1CN(C)CC1CC1", "activity change": "18.4% (inactive)"}, {"smiles": "CC(C)NC(=O)N[C@H]1CC[C@H](CC(=O)N2CCCCC2)O[C@@H]1CO", "activity change": "36.7% (inactive)"}, {"smiles": "COc1ccc2c3c([nH]c2c1)[C@@H](CO)N(Cc1cccc(F)c1)CC31CN(CC2CC2)C1", "activity change": "-82.5% (active)"}, {"smiles": "C[C@@H]1CN([C@H](C)CO)C(=O)c2cccc(NC(=O)Nc3cccc4ccccc34)c2O[C@@H]1CN(C)C(=O)Nc1ccc(F)cc1", "activity change": "-95.3% (active)"}, {"smiles": "COc1ccc(NC(=O)Nc2ccc3c(c2)C(=O)N([C@H](C)CO)C[C@@H](C)[C@H](CN(C)CC2CCCCC2)OCCCC[C@@H](C)O3)cc1", "activity change": "-85.2% (active)"}, {"smiles": "C[C@@H]1CN([C@@H](C)CO)C(=O)c2cccc(NC(=O)Nc3cccc4ccccc34)c2O[C@H]1CN(C)S(=O)(=O)c1ccccc1", "activity change": "-19.1% (inactive)"}, {"smiles": "COc1ccc2c3c([nH]c2c1)[C@@H](CO)N(C(=O)Cc1ccccc1)CC31CCN(C)CC1", "activity change": "-55.8% (inactive)"}, {"smiles": "C[C@@H]1CCCCO[C@@H](CN(C)C(=O)Nc2cccc3ccccc23)[C@H](C)CN([C@@H](C)CO)C(=O)c2cc(NS(=O)(=O)c3ccccc3)ccc2O1", "activity change": "-2.21% (inactive)"}, {"smiles": "O=C(NC1CCCCC1)N[C@H]1CC[C@H](CCNS(=O)(=O)c2ccc(F)cc2)O[C@H]1CO", "activity change": "24.8% (inactive)"}, {"smiles": "COc1ccc(S(=O)(=O)N(C)C[C@@H]2Oc3c(NC(=O)NC(C)C)cccc3C(=O)N([C@@H](C)CO)C[C@@H]2C)cc1", "activity change": "-6.46% (inactive)"}, {"smiles": "CCC(=O)N1CCC2(CC1)CN(Cc1cc(F)ccc1F)[C@@H](CO)c1c2c2ccc(OC)cc2n1C", "activity change": "-73% (inactive)"}, {"smiles": "Cc1ccc(S(=O)(=O)Nc2ccc3c(c2)C(=O)N([C@H](C)CO)C[C@H](C)[C@@H](CN(C)S(=O)(=O)c2cn(C)cn2)OCCCC[C@H](C)O3)cc1", "activity change": "-12.5% (inactive)"}, {"smiles": "COc1ccc2c3c([nH]c2c1)[C@@H](CO)N(Cc1ccncc1)CC31CN(C(=O)CN(C)C)C1", "activity change": "-8.59% (inactive)"}, {"smiles": "C[C@H](CO)N1C[C@H](C)[C@@H](CN(C)S(C)(=O)=O)OCCCC[C@H](C)Oc2ccc(NC(=O)Nc3ccc(C(F)(F)F)cc3)cc2C1=O", "activity change": "30.4% (inactive)"}, {"smiles": "C[C@@H]1CCCCO[C@H](CN(C)C(=O)NC2CCCCC2)[C@H](C)CN([C@H](C)CO)C(=O)c2cc(NC(=O)Nc3ccc(F)cc3)ccc2O1", "activity change": "-85.2% (active)"}, {"smiles": "C[C@H](CO)N1C[C@H](C)[C@H](CN(C)S(=O)(=O)c2ccccc2)Oc2c(NC(=O)CCCCCC(=O)Nc3ccccc3N)cccc2C1=O", "activity change": "-73.2% (inactive)"}, {"smiles": "C[C@@H]1CN([C@@H](C)CO)S(=O)(=O)c2ccc(/C=C/c3ccccc3)cc2O[C@H]1CN(C)Cc1ccccc1", "activity change": "-58.4% (inactive)"}, {"smiles": "CCCC(=O)Nc1ccc2c(c1)C(=O)N(C)C[C@H](OC)[C@H](C)CN(CCc1ccccc1)[C@H](C)CO2", "activity change": "-14.1% (inactive)"}, {"smiles": "CO[C@H](CN(C)C(=O)c1ccc2c(c1)OCO2)[C@H](C)CN([C@@H](C)CO)S(=O)(=O)c1ccc(Cl)cc1", "activity change": "10.7% (inactive)"}, {"smiles": "CC(C)NC(=O)Nc1ccc2c(c1)C(=O)N([C@H](C)CO)C[C@H](C)[C@@H](CN(C)CC1CCCCC1)OCCCC[C@@H](C)O2", "activity change": "-13.3% (inactive)"}, {"smiles": "COc1ccc(S(=O)(=O)Nc2ccc3c(c2)C(=O)N([C@@H](C)CO)C[C@H](C)[C@@H](CN(C)C(=O)Nc2ccc4c(c2)OCO4)OCCCC[C@@H](C)O3)cc1", "activity change": "-81.3% (active)"}, {"smiles": "O=C1CN(S(=O)(=O)Cc2ccccc2)C[C@@H]2[C@@H](c3ccc(C#Cc4ccccc4)cc3)[C@@H](CO)N12", "activity change": "-68.4% (inactive)"}, {"smiles": "COc1ccc2c3c([nH]c2c1)[C@@H](CO)N(Cc1nccs1)CC31CCN(C(=O)C2CCCC2)CC1", "activity change": "-74.5% (inactive)"}, {"smiles": "COCC(=O)Nc1ccc2c(c1)OC[C@H](C)N(Cc1ccccc1)C[C@H](C)[C@@H](OC)CN(C)C2=O", "activity change": "-12.2% (inactive)"}, {"smiles": "C[C@H]1CN([C@@H](C)CO)S(=O)(=O)c2ccc(-c3cccc(C#N)c3)cc2O[C@H]1CN(C)CC1CC1", "activity change": "-83.2% (active)"}, {"smiles": "C[C@@H]1CCCCO[C@@H](CN(C)C(=O)Nc2ccccc2)[C@@H](C)CN([C@H](C)CO)C(=O)c2cc(NC(=O)Nc3ccc(F)cc3)ccc2O1", "activity change": "24.9% (inactive)"}, {"smiles": "O=C(C1CCCC1)N1[C@H](CO)[C@@H](c2ccccc2)C12CN(CCC(F)(F)F)C2", "activity change": "-46.4% (inactive)"}, {"smiles": "Cc1ccc(S(=O)(=O)Nc2ccc3c(c2)C(=O)N([C@@H](C)CO)C[C@@H](C)[C@H](CN(C)C(=O)Nc2cccc4ccccc24)OCCCC[C@H](C)O3)cc1", "activity change": "-81.5% (active)"}, {"smiles": "CCC(=O)N1CCC2(CC1)CN(Cc1cccc(Cl)c1)[C@@H](CO)c1c2c2ccc(OC)cc2n1C", "activity change": "-75.9% (inactive)"}, {"smiles": "C[C@@H]1CN([C@@H](C)CO)C(=O)c2cc(NC(=O)Nc3ccc(C(F)(F)F)cc3)ccc2O[C@@H](C)CCCCO[C@@H]1CN(C)C(=O)Nc1cccc2ccccc12", "activity change": "-85.5% (active)"}, {"smiles": "COCC(=O)N1[C@H](CO)[C@@H](c2ccccc2)C12CN(Cc1cc(F)ccc1F)C2", "activity change": "-89% (active)"}, {"smiles": "C[C@@H]1CN([C@@H](C)CO)C(=O)c2cc(NC(=O)CCCN(C)C)ccc2O[C@@H](C)CCCCO[C@H]1CN(C)C(=O)Nc1cccc2ccccc12", "activity change": "-85.2% (active)"}, {"smiles": "COc1ccc2c3c([nH]c2c1)[C@H](CO)N(C(=O)Nc1ccc(F)cc1)CC31CCN(C(=O)Nc2c(C)noc2C)CC1", "activity change": "-35.3% (inactive)"}, {"smiles": "CCCC#Cc1cnc2c(c1)C(=O)N([C@@H](C)CO)C[C@@H](C)[C@@H](CN(C)C(=O)c1ccccc1)O2", "activity change": "-15.9% (inactive)"}, {"smiles": "COc1ccccc1S(=O)(=O)N1CC[C@@H]2[C@H](CO)Nc3ccc(-c4ccccc4F)cc3[C@@H]21", "activity change": "-2.28% (inactive)"}, {"smiles": "COc1ccc2c3c(n(C)c2c1)[C@H](CO)N(C(=O)CC1CC1)CC31CCN(Cc2nccs2)CC1", "activity change": "-91.8% (active)"}, {"smiles": "COc1ccc(NC(=O)Nc2cccc3c2O[C@H](CN(C)C(=O)Nc2ccc(F)cc2)[C@@H](C)CN([C@@H](C)CO)C3=O)cc1", "activity change": "-19.9% (inactive)"}, {"smiles": "CCC(=O)Nc1ccc2c(c1)C(=O)N(C)C[C@H](OC)[C@H](C)CN(Cc1ccccc1F)[C@H](C)CO2", "activity change": "-27.5% (inactive)"}, {"smiles": "C/C=C/c1ccccc1[C@H]1[C@@H](C#N)N(C(C)=O)[C@@H]1CO", "activity change": "7.51% (inactive)"}, {"smiles": "C[C@H]1CN([C@@H](C)CO)C(=O)c2cccc(NC(=O)c3cnccn3)c2O[C@@H]1CN(C)Cc1ccc(Oc2ccccc2)cc1", "activity change": "-3.4% (inactive)"}, {"smiles": "CCNC(=O)[C@H]1[C@H](CO)[C@H]2Cn3c(ccc(C4=CCCC4)c3=O)[C@@H]1N2S(=O)(=O)c1cn(C)cn1", "activity change": "21.7% (inactive)"}, {"smiles": "Cc1cc(C(=O)Nc2cccc3c2O[C@@H](CN(C)Cc2ccc(C(=O)O)cc2)[C@H](C)CN([C@@H](C)CO)C3=O)n(C)n1", "activity change": "6.12% (inactive)"}, {"smiles": "COc1ccc2c3c([nH]c2c1)[C@H](CO)N(C(=O)Nc1ccc(F)cc1)CC31CCN(C(=O)c2ccccn2)CC1", "activity change": "-79.3% (inactive)"}, {"smiles": "CO[C@H]1CN(C)C(=O)c2cc(NC(=O)c3cnccn3)ccc2OC[C@H](C)N(C(=O)C2CC2)C[C@H]1C", "activity change": "-22.3% (inactive)"}, {"smiles": "COc1ccc2c3c(n(C)c2c1)[C@H](CO)NCC31CN(S(=O)(=O)c2cccc(C)c2)C1", "activity change": "21.6% (inactive)"}, {"smiles": "C[C@@H]1CN([C@H](C)CO)S(=O)(=O)c2ccc(-c3ccccc3)cc2O[C@@H]1CN(C)CC1CC1", "activity change": "-40.4% (inactive)"}, {"smiles": "COCC(=O)Nc1ccc2c(c1)C(=O)N(C)C[C@@H](OC)[C@@H](C)CN(C(=O)Cc1ccccn1)[C@@H](C)CO2", "activity change": "-33.6% (inactive)"}, {"smiles": "Cc1ccccc1S(=O)(=O)N1CC(=O)N2[C@H](CO)[C@@H](c3ccc(C#Cc4ccccc4)cc3)[C@H]2C1", "activity change": "-22.9% (inactive)"}, {"smiles": "C[C@@H]1CCCCO[C@H](CN(C)C(=O)Nc2ccc(C(F)(F)F)cc2)[C@@H](C)CN([C@@H](C)CO)C(=O)c2cc(NC(=O)Nc3cccc4ccccc34)ccc2O1", "activity change": "-88.3% (active)"}, {"smiles": "CCS(=O)(=O)N1CCC2(CC1)CN(Cc1ccc3c(c1)OCO3)[C@H](CO)c1[nH]c3cc(OC)ccc3c12", "activity change": "-89.1% (active)"}, {"smiles": "COc1cccc(CNC(=O)[C@@H]2[C@@H](CO)[C@@H]3Cn4c(ccc(-c5cccnc5)c4=O)[C@@H]3N2C)c1", "activity change": "8.71% (inactive)"}, {"smiles": "O=C(C[C@H]1C[C@@H]2c3cc(NC(=O)C4CCC4)ccc3O[C@@H]2[C@H](CO)O1)NC1CCCCC1", "activity change": "12% (inactive)"}, {"smiles": "COCC(=O)Nc1ccc2c(c1)OC[C@H](C)N(C)C[C@H](C)[C@@H](OC)CN(C)C2=O", "activity change": "26.8% (inactive)"}]}]}
